PubChem BioAssay AID1159580 (chemical genetic matrix, 2015)
In all, about 5,500 compounds went through this assay and about 2,000 (36%) were called active. Not shown: some 18% with an inconclusive outcome. The list shows a part of the results. A number with no mark means an inactive call. Rule as the data show it: active = normalized growth mostly below about 0.91 (no sharp cut-off); inconclusive = no clear call, values can overlap the other calls; inactive = mostly above about 0.92.

Test: chemical genetic growth profiling, strain panel (AID 1159580);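 also: tested at 20 µM; growth read once vehicle control cultures reached saturation at 30 °C; 1 = growth at the plate median or of vehicle wells; lower values mean less growth of the strain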
Conditions: growth OD

O=C1C=CC2=C3c4cc(O)c(O)cc4CC3(O)COC2=C1O (centres undefined)
normalized growth (S. cerevisiae deletion strains, locus YJR043C, strain POL32, active compounds read low): 0.868 | normalized growth (S. cerevisiae deletion strains, locus YJR066W, strain TOR1, active compounds read low): 0.953 | normalized growth (S. cerevisiae deletion strains, locus YJR075W, strain HOC1, active compounds read low): 0.981 | normalized growth (S. cerevisiae deletion strains, locus YKL009W, strain mrt4, active compounds read low): 1.16 [resistant] (active) | normalized growth (S. cerevisiae deletion strains, locus YKL068W, active compounds read low): 1.02 | normalized growth (S. cerevisiae deletion strains, locus YKL085W, strain MDH1 (second series), active compounds read low): 1.02 | normalized growth (S. cerevisiae deletion strains, locus YKL085W, strain MDH1, active compounds read low): 1.02 | normalized growth (S. cerevisiae deletion strains, locus YKL160W, strain elf1, active compounds read low): 1.01 | normalized growth (S. cerevisiae deletion strains, locus YKL190W, strain CNB1, active compounds read low): 0.908 (active) | normalized growth (S. cerevisiae deletion strains, locus YKR001C, strain vps1, active compounds read low): 1.06 | normalized growth (S. cerevisiae deletion strains, locus YKR026C, strain gcn3, active compounds read low): 1.05 | normalized growth (S. cerevisiae deletion strains, locus YKR091W, strain srl3, active compounds read low): 1.04 | normalized growth (S. cerevisiae deletion strains, locus YLL001W, strain dnm1, active compounds read low): 1 | normalized growth (S. cerevisiae deletion strains, locus YLL026W, active compounds read low): 1.02 | normalized growth (S. cerevisiae deletion strains, locus YLL041C, strain sdh2, active compounds read low): 1.02 | normalized growth (S. cerevisiae deletion strains, locus YLR027C, strain aat2, active compounds read low): 1.01 | normalized growth (S. cerevisiae deletion strains, locus YLR039C, strain RIC1, active compounds read low): 0.848 | normalized growth (S. cerevisiae deletion strains, locus YLR058C, strain SHM2, active compounds read low): 0.92 | normalized growth (S. cerevisiae deletion strains, locus YLR102C, strain apc9, active compounds read low): 1.03 | normalized growth (S. cerevisiae deletion strains, locus YLR113W, strain HOG1, active compounds read low): 1.06 | normalized growth (S. cerevisiae deletion strains, locus YLR221C, strain rsa3, active compounds read low): 0.992 | normalized growth (S. cerevisiae deletion strains, locus YLR258W, strain gsy2, active compounds read low): 0.996 | normalized growth (S. cerevisiae deletion strains, locus YLR262C, strain YPT6 (second series), active compounds read low): 0.875 | normalized growth (S. cerevisiae deletion strains, locus YLR262C, strain YPT6, active compounds read low): 0.931 | normalized growth (S. cerevisiae deletion strains, locus YLR268W, strain sec22, active compounds read low): 1.01 | normalized growth (S. cerevisiae deletion strains, locus YLR320W, strain mms22, active compounds read low): 1.04 | normalized growth (S. cerevisiae deletion strains, locus YLR330W, strain CHS5, active compounds read low): 1.01 | normalized growth (S. cerevisiae deletion strains, locus YLR342W, strain FKS1 (second series), active compounds read low): 0.86 | normalized growth (S. cerevisiae deletion strains, locus YLR342W, strain FKS1, active compounds read low): 0.994 | normalized growth (S. cerevisiae deletion strains, locus YLR357W, strain rsc2, active compounds read low): 0.88 | normalized growth (S. cerevisiae deletion strains, locus YLR370C, strain arc18, active compounds read low): 0.977 | normalized growth (S. cerevisiae deletion strains, locus YLR371W, strain rom2, active compounds read low): 0.96 | normalized growth (S. cerevisiae deletion strains, locus YLR384C, strain iki3, active compounds read low): 1.02 | normalized growth (S. cerevisiae deletion strains, locus YLR418C, strain cdc73, active compounds read low): 0.954 | normalized growth (S. cerevisiae deletion strains, locus YML016C, strain PPZ1, active compounds read low): 0.938 | normalized growth (S. cerevisiae deletion strains, locus YML032C, strain rad52, active compounds read low): 1.05 | normalized growth (S. cerevisiae deletion strains, locus YML120C, strain ndi1, active compounds read low): 1.02 | normalized growth (S. cerevisiae deletion strains, locus YML124C, strain tub3, active compounds read low): 1.03 | normalized growth (S. cerevisiae deletion strains, locus YMR058W, strain fet3, active compounds read low): 0.611 (active) | normalized growth (S. cerevisiae deletion strains, locus YMR078C, strain ctf18, active compounds read low): 1.05 | normalized growth (S. cerevisiae deletion strains, locus YMR125W, strain sto1, active compounds read low): 1.11 | normalized growth (S. cerevisiae deletion strains, locus YMR129W, active compounds read low): 1.03 | normalized growth (S. cerevisiae deletion strains, locus YMR205C, strain PFK2, active compounds read low): 1.05 | normalized growth (S. cerevisiae deletion strains, locus YMR223W, strain ubp8, active compounds read low): 1.01 | normalized growth (S. cerevisiae deletion strains, locus YMR263W, strain SAP30, active compounds read low): 0.965 | normalized growth (S. cerevisiae deletion strains, locus YMR307W, strain GAS1, active compounds read low): 0.815 | normalized growth (S. cerevisiae deletion strains, locus YNL067W, strain RPL9B, active compounds read low): 0.956 | normalized growth (S. cerevisiae deletion strains, locus YNL071W, strain lat1, active compounds read low): 1.04 | normalized growth (S. cerevisiae deletion strains, locus YNL128W, strain TEP1, active compounds read low): 0.845 (active) | normalized growth (S. cerevisiae deletion strains, locus YNL183C, strain NPR1, active compounds read low): 0.983 | normalized growth (S. cerevisiae deletion strains, locus YNL209W, strain ssb2, active compounds read low): 0.831 (active) | normalized growth (S. cerevisiae deletion strains, locus YNL233W, strain BNI4, active compounds read low): 0.97 | normalized growth (S. cerevisiae deletion strains, locus YNL248C, strain rpa49, active compounds read low): 1.03 | normalized growth (S. cerevisiae deletion strains, locus YNL250W, strain rad50, active compounds read low): 1 | normalized growth (S. cerevisiae deletion strains, locus YNL271C, strain bni1, active compounds read low): 1.01 | normalized growth (S. cerevisiae deletion strains, locus YNL298W, strain CLA4, active compounds read low): 1.01 | normalized growth (S. cerevisiae deletion strains, locus YNL307C, strain MCK1, active compounds read low): 1.02 | normalized growth (S. cerevisiae deletion strains, locus YNL322C, strain KRE1 (second series), active compounds read low): 1.05 | normalized growth (S. cerevisiae deletion strains, locus YNR049C, strain mso1, active compounds read low): 1.05 | normalized growth (S. cerevisiae deletion strains, locus YNR052C, strain pop2, active compounds read low): 1.01 | normalized growth (S. cerevisiae deletion strains, locus YOL012C, strain htz1): 0.462 | normalized growth (S. cerevisiae deletion strains, locus YOL147C, strain pex11, active compounds read low): 1.03 | normalized growth (S. cerevisiae deletion strains, locus YOR001W, strain rrp6, active compounds read low): 1.01 | normalized growth (S. cerevisiae deletion strains, locus YOR061W, strain CKA2, active compounds read low): 0.977 | normalized growth (S. cerevisiae deletion strains, locus YOR069W, strain VPS5, active compounds read low): 0.992 | normalized growth (S. cerevisiae deletion strains, locus YOR070C, strain gyp1, active compounds read low): 0.969 | normalized growth (S. cerevisiae deletion strains, locus YOR080W, strain dia2, active compounds read low): 1.04 | normalized growth (S. cerevisiae deletion strains, locus YOR083W, strain WHI5, active compounds read low): 0.965 | normalized growth (S. cerevisiae deletion strains, locus YOR106W, strain vam3, active compounds read low): 0.811 (active) | normalized growth (S. cerevisiae deletion strains, locus YOR136W, strain idh2, active compounds read low): 1.05 | normalized growth (S. cerevisiae deletion strains, locus YOR144C, strain elg1, active compounds read low): 1.03 | normalized growth (S. cerevisiae deletion strains, locus YOR184W, strain ser1, active compounds read low): 1.04 | normalized growth (S. cerevisiae deletion strains, locus YOR231W, strain MKK1, active compounds read low): 1.02 | normalized growth (S. cerevisiae deletion strains, locus YOR265W, strain rbl2, active compounds read low): 1.02 | normalized growth (S. cerevisiae deletion strains, locus YOR270C, strain vph1, active compounds read low): 0.956 | normalized growth (S. cerevisiae deletion strains, locus YOR290C, strain snf2, active compounds read low): 0.985 | normalized growth (S. cerevisiae deletion strains, locus YOR316C, strain cot1, active compounds read low): 1.04 | normalized growth (S. cerevisiae deletion strains, locus YPL051W, strain arl3, active compounds read low): 0.884 (active) | normalized growth (S. cerevisiae deletion strains, locus YPL078C, strain atp4, active compounds read low): 1.01 | normalized growth (S. cerevisiae deletion strains, locus YPL106C, strain sse1, active compounds read low): 0.99 | normalized growth (S. cerevisiae deletion strains, locus YPL240C, strain hsp82, active compounds read low): 1.03 | normalized growth (S. cerevisiae deletion strains, locus YPL241C, strain CIN2, active compounds read low): 0.994 | normalized growth (S. cerevisiae deletion strains, locus YPL256C, strain CLN2, active compounds read low): 1.05 | normalized growth (S. cerevisiae deletion strains, locus YPR119W, strain clb2, active compounds read low): 1.02 | normalized growth (S. cerevisiae deletion strains, locus YPR141C, strain kar3, active compounds read low): 1.01 | normalized growth (S. cerevisiae deletion strains, locus YPR163C, strain tif3, active compounds read low): 1.02 | normalized growth (S. cerevisiae deletion strains, locus YPR167C, strain met16, active compounds read low): 1.04 | normalized growth (S. cerevisiae deletion strains, strain wtn01, active compounds read low): 1.03 | normalized growth (S. cerevisiae strains, strain wild type, active compounds read low): 0.814 (active)
